About 79,000 compounds went through this panel and 15% of them were active in at least one assay; those are over-represented in the sample as a whole. Values without a mark were called inactive. The source made the active and inactive calls. Rule as the data show it: active = growth inhibition above about 70%; inactive = the rest.
What was measured:
[1] = NCI Yeast Anticancer Drug Screen. Data for the rad50 strain (AID 155);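 also: 0% = growth of vehicle-only cultures of the same strain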; details: S. cerevisiae rad50 strain growth inhibition, stronger effect = higher value
How it was run: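 Relative growth inhibition (compound vs vehicle) was measured in yeast with a defined repair-gene alteration.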

[2] = NCI Yeast Anticancer Drug Screen. Data for the mec2-1 strain (AID 157); details: S. cerevisiae mec2-1 strain, stronger effect = higher value
How it was run: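 Vehicle-treated cultures served as reference for growth inhibition of compound-exposed mec2-1 yeast.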

[3] = NCI Yeast Anticancer Drug Screen. Data for the sgs1 mgt1 strain (AID 161);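 also: 0% = growth of cultures given vehicle only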; details: S. cerevisiae sgs1 mgt1 strain, stronger effect = higher value
How it was run: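 Test agents were incubated with a DNA-repair-mutant yeast strain. Growth was then read and compared against vehicle-treated controls.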

[4] = NCI Yeast Anticancer Drug Screen. Data for the cln2 rad14 strain (AID 165);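 also: 0% = growth equal to vehicle treated cultures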; details: S. cerevisiae cln2 rad14 strain, stronger effect = higher value
How it was run: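 Each compound was tested on cln2 rad14 yeast. Inhibition of growth was calculated against vehicle-exposed controls.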

[5] = NCI Yeast Anticancer Drug Screen. Data for the bub3 strain (AID 167); details: S. cerevisiae bub3 mutant strain, stronger effect = higher value
How it was run: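 Screening used yeast with an engineered genetic alteration affecting cell cycle control. Compound-exposed cultures were compared with vehicle cultures, and reduced growth was taken as inhibition.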

[6] = NCI Yeast Anticancer Drug Screen. Data for the mlh1 rad18 strain (AID 175); details: S. cerevisiae mlh1 rad18 strain growth inhibition, stronger effect = higher value
How it was run: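 Vehicle-treated cultures served as the reference for growth inhibition in a yeast strain carrying DNA damage repair alterations exposed to each compound.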

[7] = at 5.0 µM (retest, dose inferred, filed as 0.5)
[8] = at 50.0 µM (retest, dose inferred, filed as 5.0)

SMILES | growth inhibition [1, 7] [%] | growth inhibition [1, 8] | growth inhibition ([1]; at 50.0 µM) | growth inhibition [2, 7] [%] | growth inhibition [2, 8] | growth inhibition ([2]; at 50.0 µM) | growth inhibition [3, 7] [%] | growth inhibition [3, 8] | growth inhibition ([3]; at 50.0 µM) | growth inhibition [4, 7] [%] | growth inhibition [4, 8] | growth inhibition ([4]; at 50.0 µM) | growth inhibition [5, 7] [%] | growth inhibition [5, 8] | growth inhibition ([5]; at 50.0 µM) | growth inhibition [6, 7] [%] | growth inhibition [6, 8] | growth inhibition ([6]; at 50.0 µM)
Nc1c2c(=O)[nH]c(=O)c2c(N)c2c(=O)c3ccccc3c(=O)c12 | 36 | 53% | 78.2% (active) | 21 | 47% | 35.8% | 50 | 72% (active) | 38% | -26 | 41% | 34.5% | 21 | 78% (active) | 29.4% | 30 | 59% | 60.6%
CC(C)(C)CC(C)(C)c1ccc(O)cc1O | 7 | 99% (active) | 99.5% (active) | 7 | 99% (active) | 99.5% (active) | -3 | 99% (active) | 99.2% (active) | 2 | 98% (active) | 98.8% (active) | 36 | 99% (active) | 98.8% (active) | 6 | 99% (active) | 99.3% (active)
C/C([O-])=C1\Cc2ccccc2C1=O.C/C([O-])=C1\Cc2ccccc2C1=O.CC[O-].CC[O-].[Ti+4] | 25 | 25% | 89% (active) | 17 | 17% | 89.4% (active) | 4 | 4% | 91.5% (active) | 4 | 4% | 81% (active) | 4 | 4% | 88.6% (active) | 20 | 20% | 90.7% (active)

Source: PubChem BioAssay (NCI)
